Assay [1] has as its system Zika virus NS2B-NS3 protease (unlinked complex). The assay can be described thus: Primary screen GU Rhodamine qHTS for Zika virus inhibitors: Unlinked NS2B-NS3 protease assay (AID 1347159). Further: nearly all actives have a fitted effect of over 60% in size. The essentials:
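Compounds, tested up to 114 microM, were incubated for 15 minutes with 25 nM unlinked NS2B-NS3 protease at pH 8.0. Cleavage of 1.5 microM Rhodamine110 substrate was then followed by fluorescence for 15 minutes.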

For assay [2], the system named is Zika virus NS2B-NS3 protease (linked construct). In words: Primary screen NINDS Rhodamine qHTS for Zika virus inhibitors (AID 1347160). Further: nearly all actives have a fitted effect of over 55% in size. An outline of the steps: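 Percent inhibition, normalized to uninhibited and enzyme-free controls, is fitted to a 4-parameter Hill equation. Fluorescence change comes from a 15-min cleavage of 1.5 microM bis-peptide Rhodamine110 substrate by 25 nM linked NS2B-NS3 at room temperature.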
Background: Quantitative high-throughput screening tests each substance at several concentrations.

Inconclusive results are not listed. A number with no mark means an inactive call. Calls of active or inactive are those of the source. The call rests on the fitted dose curve; in most records, active means well fitted inhibition curve with a large enough effect; inconclusive means small, poorly fitted or top-dose-only effect; inactive means no such curve, though single readings can be large or run the other way.
On the % scale 0 is the no-effect control and ±100 the full control effect.

For the compound `Cc1cc2c(F)c(Oc3ncnn4cc(OCC(C)OC(=O)C(C)N)c(C)c34)ccc2[nH]1` (centres undefined), the Potency entry in assay [1] and in assay [2] was “inactive” throughout.

For `Clc1cccc(COc2cncc(N3CCNCC3)n2)c1`, the Potency result in assay [1] and in assay [2] was “inactive” throughout.

`Cn1nc(C(C)(C)C)cc1C(=O)N[C@@H](Cc1cccc(Cl)c1)C(=O)NCC#N`: the Potency result in assay [1] and in assay [2] was “inactive” each time.

Take `COc1c(F)cccc1C(=O)N1C[C@@H](C)CC[C@H]1CNc1ccc(Br)cn1`: the Potency entry in assay [1] and in assay [2] was “inactive” in each case.

For `O=C(Nc1ccc(N(Cc2ccsc2)C(=O)Cn2nnc3ccccc32)cc1)C1CC1`, the Potency entry in assay [1] and in assay [2] was “inactive” throughout.

In the case of `O=C(NCCN1CCOCC1)c1cc2c(Oc3ccc(NC(=O)C4(C(=O)Nc5ccc(F)cc5)CC4)cc3)ccnc2[nH]1`, the Potency entry in assay [1] and in assay [2] was “inactive” each time.

Turning to `CN(C)Cc1ccc(-c2cnn3c(-c4cccc(NC(=O)c5cccc(C(F)(F)F)c5)c4)ccnc23)cc1`, the Potency entry in assay [1] and in assay [2] was “inactive” in each case.

`C[C@@H]1O[C@@H](O[C@H]2[C@H](OC(=O)[C@]34CCC(C)(C)C[C@H]3C3=CCC5[C@@]6(C)C[C@H](O)[C@H](O[C@@H]7O[C@H](C(=O)O)[C@@H](O)[C@H](O)[C@H]7O)[C@@](C)(CO)C6[C@H](O)C[C@@]5(C)[C@]3(C)C[C@H]4O)O[C@@H](CO)[C@@H]2O)[C@H](O)[C@H](O)[C@H]1O[C@@H]1OC[C@@H](O)[C@H](O[C@H]2OC[C@](O)(CO)[C@H]2O)[C@H]1O` (some centres undefined): the activity change, negative = inhibition is 13.4% [at 19.1 µM] in assay [1] and -5.61% [at 10.7 µM] in assay [2].

With `N#Cc1cc(-c2ccnc(Nc3ccc(N4CCOCC4)cc3)n2)ccc1OC1CCOCC1`, the Potency entry in assay [1] and in assay [2] was “inactive” in each case.

As to `CCC(C)CC(=O)OC1C(=O)C(CO)=CC(O)C1C(C)C` (centres undefined), the Potency result in assay [1] and in assay [2] was “inactive” in each case.

For `O=C(Nc1ccc2[nH]c(=O)oc2c1)C(=O)N1CCC(Cc2ccc(F)cc2)CC1`, the Potency entry in assay [1] and in assay [2] was “inactive” each time.

Take `Cc1cc(Nc2nc(-c3ccccc3)nc3ccccc23)n[nH]1`: the Potency entry in assay [1] and in assay [2] was “inactive” each time.

For `CC(C)c1cc(-c2ccc(F)c3ccccc23)nc(N)n1`, the Potency entry in assay [1] and in assay [2] was “inactive” throughout.

Consider `C[C@@H](NC(=O)C(=O)c1c[nH]c2ccc([N+](=O)[O-])cc12)c1ccccc1`, for which the Potency result in assay [1] and in assay [2] was “inactive” in each case.

Turning to `CC(C)(C)c1ccc(NC(=O)N2CCN(c3ncccc3Cl)CC2)cc1`, the Potency result in assay [1] and in assay [2] was “inactive” each time.

Consider `COCc1c(Cl)ccc2c1CC[C@H]2c1ncc[nH]1`, for which the Potency result in assay [1] and in assay [2] was “inactive” throughout.

For the compound `COC1CCN(c2cccc(-c3cc(NC(C)=O)nc(-n4nc(C)cc4C)n3)n2)CC1`, the Potency entry in assay [1] and in assay [2] was “inactive” in each case.

On to `NCC1CCN(c2nccc(-c3ccc4ccccc4c3)n2)CC1`, for which the Potency result in assay [1] and in assay [2] was “inactive” throughout.

On to `CC(C)(Cc1nc(-c2ccc(O)cn2)no1)C(=O)NC1=C(C(=O)O)CCCC1`, for which the Potency result in assay [1] and in assay [2] was “inactive” each time.

`CC(=O)NC[C@H]1CN(c2ccc(N3CCSCC3)c(F)c2)C(=O)O1`: the Potency entry in assay [1] and in assay [2] was “inactive” in each case.

With `CN1CCN(c2ccc(-c3cccc(CN4CCOCC4)c3)cc2NC(=O)c2c[nH]c(=O)cc2C(F)(F)F)CC1`, the Potency entry in assay [1] and in assay [2] was “inactive” each time.

With `O=c1cc(N2CCOCC2)nc2c3ccccc3ccn12`, the Potency entry in assay [1] and in assay [2] was “inactive” in each case.

With `CCNC(=O)c1noc(-c2cc(Cl)c(O)cc2O)c1-c1ccc(OC)cc1`, the Potency entry in assay [1] and in assay [2] was “inactive” throughout.

`Fc1ccc(-c2nc(-c3c(F)cccc3F)[nH]c2-c2ccncc2)cc1`: the Potency result in assay [1] and in assay [2] was “inactive” throughout.

Take `CC#CCn1c(N2CCCC(N)C2)nc2c1c(=O)n(Cc1nc(C)c3ccccc3n1)c(=O)n2C` (centres undefined): the Potency result in assay [1] and in assay [2] was “inactive” in each case.

Turning to `NS(=O)(=O)c1ccc(NC(=O)Nc2ccc(F)cc2)cc1`, the Potency entry in assay [1] and in assay [2] was “inactive” each time.

Turning to `CC1(C)CCCC2(C)C1C(=O)C=C(C(=O)O)C2(O)C(=O)O` (centres undefined), the Potency result in assay [1] and in assay [2] was “inactive” each time.

`Cc1ccc(S(=O)(=O)N2CCC[C@H]2c2ccc(F)cc2)cc1`: the Potency entry in assay [1] and in assay [2] was “inactive” throughout.

With `CN(C)[C@@H]1CCc2[nH]c3ccc(NC(=O)c4ccc(F)cc4)cc3c2C1`, the Potency entry in assay [1] and in assay [2] was “inactive” each time.

Take `O=C(C(Cc1cccc(C(F)(F)F)c1)NS(=O)(=O)c1cc(F)c2c(c1)CCNC2)N1CCCC1` (centres undefined): the Potency result in assay [1] and in assay [2] was “inactive” in each case.

Take `CN[C@@H]1[C@H](O[C@H]2[C@H](O[C@@H]3[C@@H](O)[C@H](O)[C@@H](N=C(N)N)[C@H](O)[C@H]3N=C(N)N)O[C@@H](C)[C@]2(O)CO)O[C@@H](CO)[C@H](O)[C@H]1O`: the Potency entry in assay [1] and in assay [2] was “inactive” each time.

As to `CNC(=O)COC(=O)N1CCC(CCc2ccc(Cl)cc2)CC1`, the Potency result in assay [1] and in assay [2] was “inactive” throughout.

As to `C=C(COC(=O)C(O)C(O)CN)C12OC1C1(C)C(=CC2=O)C(O)C(O)CC1C` (centres undefined), the Potency entry in assay [1] and in assay [2] was “inactive” throughout.

For `CCn1c(=O)c(-c2ccc(Cl)cc2Cl)cc2cnc(Nc3ccc(N4CCNCC4)c(F)c3)nc21`, the Potency result in assay [1] and in assay [2] was “inactive” throughout.

As for `Cc1cc(NC(=O)NCCN2CCC(O)(Cc3ccccc3)CC2)c2ccccc2n1`, the Potency entry in assay [1] and in assay [2] was “inactive” throughout.

As for `CC(=O)Nc1cccc(Nc2ncnc(N3CCC(OCc4ccc(OC(F)(F)F)cc4)CC3)n2)c1C`, the Potency entry in assay [1] and in assay [2] was “inactive” each time.

Take `CCc1cc2c(cc1CC)CC(NCC(O)c1ccc(O)c3[nH]c(=O)ccc13)C2` (centres undefined): the Potency entry in assay [1] and in assay [2] was “inactive” throughout.

Source of the values: PubChem BioAssay (NCATS).
